Reference: ChEMBL document CHEMBL3988442, “University of Dundee, Small-Polar-MMV Screening Library” (2021)
For some of these results: Measured potencies and affinities stand elsewhere.

Columns and labels:
Design in all cases: scale not given: direction of the effect not stated beside the values
[1] = target: Protein translocase subunit SecA (Escherichia coli (strain K12)) (UniProt P10408); test: Assay to Identify E. coli SecA ATPase Inhibitors; assay type: functional; details: 30 µM
[2] = target: T1, Ubiquitin-activating enzyme e1, putative (Leishmania donovani (strain BPK282A1)) (UniProt E9BSI1); test: Leishmania donovani Ubiquitin Activating Enzyme (LdE1); assay type: functional; details: 30 µM
T1 sequence (whole entry): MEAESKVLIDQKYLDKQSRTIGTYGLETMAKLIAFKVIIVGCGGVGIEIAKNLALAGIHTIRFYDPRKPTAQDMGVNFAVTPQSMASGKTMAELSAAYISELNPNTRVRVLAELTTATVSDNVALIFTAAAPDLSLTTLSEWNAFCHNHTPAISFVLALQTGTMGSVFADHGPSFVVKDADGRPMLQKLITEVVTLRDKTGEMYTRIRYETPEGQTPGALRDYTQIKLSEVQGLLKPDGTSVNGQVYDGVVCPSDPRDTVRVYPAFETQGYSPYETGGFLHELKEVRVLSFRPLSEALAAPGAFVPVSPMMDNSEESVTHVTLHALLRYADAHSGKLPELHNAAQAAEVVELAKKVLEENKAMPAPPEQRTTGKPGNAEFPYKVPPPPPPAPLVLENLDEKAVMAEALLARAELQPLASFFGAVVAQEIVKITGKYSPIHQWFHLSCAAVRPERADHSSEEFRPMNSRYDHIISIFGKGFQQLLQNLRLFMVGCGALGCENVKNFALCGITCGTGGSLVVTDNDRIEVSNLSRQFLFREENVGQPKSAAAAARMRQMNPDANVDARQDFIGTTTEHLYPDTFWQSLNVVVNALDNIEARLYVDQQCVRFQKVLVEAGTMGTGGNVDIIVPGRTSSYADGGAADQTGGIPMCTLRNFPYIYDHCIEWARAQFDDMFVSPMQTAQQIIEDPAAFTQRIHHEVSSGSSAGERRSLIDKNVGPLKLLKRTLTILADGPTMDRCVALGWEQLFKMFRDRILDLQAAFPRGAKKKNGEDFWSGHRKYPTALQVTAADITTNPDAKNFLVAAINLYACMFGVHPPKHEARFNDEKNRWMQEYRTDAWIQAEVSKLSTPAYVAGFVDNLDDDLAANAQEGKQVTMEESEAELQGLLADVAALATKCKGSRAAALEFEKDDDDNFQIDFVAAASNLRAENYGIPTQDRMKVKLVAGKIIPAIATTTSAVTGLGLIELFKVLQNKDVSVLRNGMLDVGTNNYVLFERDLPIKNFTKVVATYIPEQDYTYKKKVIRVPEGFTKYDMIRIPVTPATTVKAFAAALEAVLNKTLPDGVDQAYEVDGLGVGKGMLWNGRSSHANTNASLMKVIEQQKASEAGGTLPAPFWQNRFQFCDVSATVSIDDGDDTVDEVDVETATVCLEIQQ

[3] = target: AMP-activated protein kinase, AMPK (Homo sapiens) (UniProt P54646+O43741+P54619+Q9UGJ0+Q9Y478+Q13131+Q9UGI9); test: AMP-dependent Kinase enzyme assay. An in vitro enzyme assay that detects ADP turnover that is directly proportional to AMPK activity. This uses naive AMPK that is activated during the assay with MK-8722; assay type: functional; details: 30 µM
[4] = target: Sialic acid-binding Ig-like lectin 9 (Homo sapiens) (UniProt Q9Y336); test: Hs-Siglec9 ALPHAscreen SOP 20170721; details: 10 µM
Sialic acid-binding Ig-like lectin 9 (Homo sapiens), sequence (Q9Y336 whole entry): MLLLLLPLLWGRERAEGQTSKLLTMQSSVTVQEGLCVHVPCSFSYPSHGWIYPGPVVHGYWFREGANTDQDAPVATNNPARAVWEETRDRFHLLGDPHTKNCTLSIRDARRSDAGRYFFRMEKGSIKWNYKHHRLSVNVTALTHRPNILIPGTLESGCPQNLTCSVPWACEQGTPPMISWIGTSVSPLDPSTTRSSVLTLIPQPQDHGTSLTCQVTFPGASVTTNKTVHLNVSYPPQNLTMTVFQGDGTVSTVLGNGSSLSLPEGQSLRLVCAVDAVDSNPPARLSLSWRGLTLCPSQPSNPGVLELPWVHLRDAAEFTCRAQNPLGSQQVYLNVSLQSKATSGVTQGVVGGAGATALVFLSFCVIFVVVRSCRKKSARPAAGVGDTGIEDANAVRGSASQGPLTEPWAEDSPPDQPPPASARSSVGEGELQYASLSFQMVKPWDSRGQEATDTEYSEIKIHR

Trypanosoma cruzi = test: Trypanosoma cruzi phosphomannomutase and mannose-1-phosphate guanylyltransferase assay; assay type: functional; details: 10 µM
[5] = target: T2, Arginase-2, mitochondrial (Homo sapiens) (UniProt P78540); test: in vitro enzyme assay to detect the production of urea directly proportional to the activity of Arginase II; assay type: functional; details: 33.3 µM; also: in the data most compounds retested in dose-response had high values
T2 sequence (whole entry): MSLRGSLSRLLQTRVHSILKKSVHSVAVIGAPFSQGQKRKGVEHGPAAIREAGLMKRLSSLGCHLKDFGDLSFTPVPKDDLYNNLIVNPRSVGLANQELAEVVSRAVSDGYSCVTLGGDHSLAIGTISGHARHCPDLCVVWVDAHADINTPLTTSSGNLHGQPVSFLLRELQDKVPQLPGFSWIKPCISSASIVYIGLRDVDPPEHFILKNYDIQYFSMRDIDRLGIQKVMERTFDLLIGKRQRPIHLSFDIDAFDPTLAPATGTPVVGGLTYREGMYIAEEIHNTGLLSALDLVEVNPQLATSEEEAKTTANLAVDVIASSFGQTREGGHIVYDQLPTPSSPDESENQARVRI

[6] = target: T3, Proteasome subunit beta (Trypanosoma cruzi) (UniProt O96673); test: Trypanosoma cruzi proteasome chymotrypsin-like activity (TcProtChymo) assay.; also: in the data most compounds retested in dose-response had high values; assay type: functional; details: 9.37 µM
T3 sequence (whole entry): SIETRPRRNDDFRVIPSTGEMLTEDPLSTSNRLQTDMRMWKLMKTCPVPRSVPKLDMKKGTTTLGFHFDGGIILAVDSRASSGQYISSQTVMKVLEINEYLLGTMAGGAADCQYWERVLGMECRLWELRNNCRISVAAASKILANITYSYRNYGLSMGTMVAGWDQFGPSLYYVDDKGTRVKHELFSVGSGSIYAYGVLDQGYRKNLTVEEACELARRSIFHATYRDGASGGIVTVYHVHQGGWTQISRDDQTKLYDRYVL

Homo sapiens = species on record: Homo sapiens; test: To identify inhibition of the IFN signalling (Jak-Stat) pathway via expression of an eGFP reporter gene under the control of an IFN-stimulated response element (ISRE) containing MxA promoter.; assay type: functional; details: 30 µM
[7] = target: T4, Tyrosyl-tRNA synthetase, putative (Trypanosoma cruzi (strain CL Brener)) (UniProt Q4DSP6); test: Trypanosoma cruzi tyrosyl tRNA synthetase (TcYRS) _High Tyrosine SOP; assay type: functional; details: 30 µM; also: in the data most compounds retested in dose-response had high values
T4 sequence (whole entry): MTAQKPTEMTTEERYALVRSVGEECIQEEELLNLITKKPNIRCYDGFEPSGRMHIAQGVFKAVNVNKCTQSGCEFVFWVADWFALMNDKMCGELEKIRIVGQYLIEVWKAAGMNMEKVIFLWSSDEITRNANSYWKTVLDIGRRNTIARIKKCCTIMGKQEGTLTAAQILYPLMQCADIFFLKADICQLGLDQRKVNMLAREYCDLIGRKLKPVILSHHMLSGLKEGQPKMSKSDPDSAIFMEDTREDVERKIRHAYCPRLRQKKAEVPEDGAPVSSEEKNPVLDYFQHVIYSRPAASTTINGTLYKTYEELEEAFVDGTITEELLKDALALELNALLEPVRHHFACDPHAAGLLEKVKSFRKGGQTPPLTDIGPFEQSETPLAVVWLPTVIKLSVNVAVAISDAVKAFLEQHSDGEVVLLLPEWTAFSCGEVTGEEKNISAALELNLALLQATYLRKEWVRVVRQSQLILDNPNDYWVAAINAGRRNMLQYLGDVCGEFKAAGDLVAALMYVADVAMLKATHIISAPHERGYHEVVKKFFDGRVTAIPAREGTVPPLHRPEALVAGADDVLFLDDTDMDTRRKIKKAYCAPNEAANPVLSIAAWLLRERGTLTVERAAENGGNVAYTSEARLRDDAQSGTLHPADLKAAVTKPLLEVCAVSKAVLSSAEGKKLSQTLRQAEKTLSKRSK

[8] = target: T4, Tyrosyl-tRNA synthetase, putative (Trypanosoma cruzi (strain CL Brener)); test: Trypanosoma cruzi tyrosyl tRNA synthetase (TcYRS) SOP; assay type: functional; details: 30 µM
[9] = target: Chromo domain-containing protein 1 (Saccharomyces cerevisiae (strain ATCC 204508 / S288c) (Baker's yeast)) (UniProt P32657); test: ScCHD-1 Enzyme Inhibition Assay; assay type: functional; details: 30 µM; also: in the data most compounds retested in dose-response had high values
Chromo domain-containing protein 1 (Saccharomyces cerevisiae (strain ATCC 204508 / S288c) (Baker's yeast)), sequence (P32657 whole entry, the tested form may be a part): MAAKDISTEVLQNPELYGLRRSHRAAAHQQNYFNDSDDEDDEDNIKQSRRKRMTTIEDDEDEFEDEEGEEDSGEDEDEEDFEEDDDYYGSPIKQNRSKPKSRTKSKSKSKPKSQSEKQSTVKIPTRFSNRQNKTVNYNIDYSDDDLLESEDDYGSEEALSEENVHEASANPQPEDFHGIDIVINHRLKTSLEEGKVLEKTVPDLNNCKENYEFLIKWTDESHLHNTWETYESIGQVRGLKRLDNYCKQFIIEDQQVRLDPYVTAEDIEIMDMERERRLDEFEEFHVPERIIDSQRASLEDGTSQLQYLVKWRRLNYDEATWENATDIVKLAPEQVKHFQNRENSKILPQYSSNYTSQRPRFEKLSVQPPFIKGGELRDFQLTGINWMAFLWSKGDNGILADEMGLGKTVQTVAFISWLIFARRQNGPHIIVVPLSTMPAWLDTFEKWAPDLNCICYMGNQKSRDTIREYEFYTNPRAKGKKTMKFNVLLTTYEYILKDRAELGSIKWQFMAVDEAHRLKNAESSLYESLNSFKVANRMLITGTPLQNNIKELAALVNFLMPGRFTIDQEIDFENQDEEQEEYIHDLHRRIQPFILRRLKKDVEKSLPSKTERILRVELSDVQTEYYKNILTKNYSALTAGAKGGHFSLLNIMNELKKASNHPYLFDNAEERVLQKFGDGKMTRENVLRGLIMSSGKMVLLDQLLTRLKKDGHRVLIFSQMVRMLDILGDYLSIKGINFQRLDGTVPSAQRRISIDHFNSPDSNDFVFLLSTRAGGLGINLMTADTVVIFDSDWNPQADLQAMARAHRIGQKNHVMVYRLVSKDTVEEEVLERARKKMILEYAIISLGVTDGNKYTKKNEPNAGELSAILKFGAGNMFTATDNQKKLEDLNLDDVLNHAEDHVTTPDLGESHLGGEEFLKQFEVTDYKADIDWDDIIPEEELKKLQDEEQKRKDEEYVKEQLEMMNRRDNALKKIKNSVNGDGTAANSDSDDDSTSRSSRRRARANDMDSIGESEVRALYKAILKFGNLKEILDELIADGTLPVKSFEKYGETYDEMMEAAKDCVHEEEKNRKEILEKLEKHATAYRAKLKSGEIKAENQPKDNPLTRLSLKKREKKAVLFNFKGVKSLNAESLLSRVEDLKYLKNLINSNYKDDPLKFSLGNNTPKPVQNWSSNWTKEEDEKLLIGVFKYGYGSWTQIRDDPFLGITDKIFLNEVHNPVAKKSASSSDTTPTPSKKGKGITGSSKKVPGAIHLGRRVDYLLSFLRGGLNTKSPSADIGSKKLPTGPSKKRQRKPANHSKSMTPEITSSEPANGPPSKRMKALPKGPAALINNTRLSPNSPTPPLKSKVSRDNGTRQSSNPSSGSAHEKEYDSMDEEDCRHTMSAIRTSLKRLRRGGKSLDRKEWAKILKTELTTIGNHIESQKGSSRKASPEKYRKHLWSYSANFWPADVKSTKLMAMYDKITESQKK

Protein translocase subunit SecA (Escherichia coli (strain K12)), sequence (P10408 whole entry): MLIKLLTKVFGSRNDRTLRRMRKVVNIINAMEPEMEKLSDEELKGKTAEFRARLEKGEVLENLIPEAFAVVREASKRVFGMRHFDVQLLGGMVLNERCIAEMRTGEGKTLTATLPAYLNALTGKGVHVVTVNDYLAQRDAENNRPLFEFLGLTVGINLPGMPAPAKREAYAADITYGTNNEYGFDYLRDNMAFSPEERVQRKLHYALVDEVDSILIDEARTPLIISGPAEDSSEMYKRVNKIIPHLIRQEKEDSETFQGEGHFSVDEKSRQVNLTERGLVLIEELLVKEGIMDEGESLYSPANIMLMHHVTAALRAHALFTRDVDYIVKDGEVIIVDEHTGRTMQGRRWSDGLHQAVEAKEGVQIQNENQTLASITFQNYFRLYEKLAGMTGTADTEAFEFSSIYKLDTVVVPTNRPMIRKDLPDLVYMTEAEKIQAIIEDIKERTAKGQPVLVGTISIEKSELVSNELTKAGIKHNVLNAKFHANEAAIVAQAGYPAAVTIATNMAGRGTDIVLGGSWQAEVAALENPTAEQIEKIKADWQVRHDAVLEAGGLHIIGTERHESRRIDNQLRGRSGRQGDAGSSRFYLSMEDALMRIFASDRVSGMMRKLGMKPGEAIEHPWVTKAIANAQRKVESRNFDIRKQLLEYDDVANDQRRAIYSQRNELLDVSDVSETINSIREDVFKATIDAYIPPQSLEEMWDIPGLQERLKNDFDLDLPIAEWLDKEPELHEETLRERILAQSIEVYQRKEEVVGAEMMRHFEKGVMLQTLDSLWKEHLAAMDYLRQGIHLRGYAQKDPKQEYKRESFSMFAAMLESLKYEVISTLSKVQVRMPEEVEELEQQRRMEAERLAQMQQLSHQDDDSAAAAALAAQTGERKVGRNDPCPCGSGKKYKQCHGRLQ

Row | SMILES | Percent Effect [1] [%] | Percent Effect [2] [%] | Percent Effect [3] [%] | Percent Effect [4] [%] | Percent Effect (Trypanosoma cruzi) [%] | Percent Effect [5] [%] | Percent Effect [6] [%] | Percent Effect (Homo sapiens) [%] | Percent Effect [7] [%] | Percent Effect [8] [%] | Percent Effect [9] [%]
1 | Cc1cnn(CCC(=O)N2CCCC(c3cc(C(N)=O)[nH]n3)C2)c1 (stereo unspecified) | -1.91 | 5.41 | -10.4 | 10.5 | 1.79 | -2.4 | -0.901 | 4.5 | 1.48 | 11.1 | -7.36
2 | O=C(NCCCOCC1CCCO1)c1cccnc1N1CCCC1 (stereo unspecified) | -2.67 | 5.41 | 4.06 | -10.2 | -2.93 | 0.833 | 14.3 | -4.98 | 9.9 | -3.66 | 6.21
3 | Cc1nc(CN2CCc3ncnc(-c4ccc(F)cc4)c3CC2)cs1 | -3.21 | 10.8 | 5.22 | -0.105 | -1.66 | 9.87 | 18.4 | -9.45 | 5.41 | 17.9 | -0.896
4 | Cc1ccc(CN(Cc2cccnc2)C2CC(C)(C)NC(C)(C)C2)s1 | -5.72 | 1.35 | 9.33 | -0.663 | -3.36 | -5.8 | 10.1 | 13.4 | 2.15 | -1.3 | -9.11
5 | Cc1ccc(-c2nc(CN3CCOC(c4ccccc4)C3)cs2)o1 (stereo unspecified) | 0.984 | -24.3 | -0.197 | 6.73 | 2.7 | 3.81 | 12.6 | -17.4 | 3.7 | 0 | 17.1
6 | Cc1nc(C)n(CC2CCCN(CCc3ccccn3)C2)n1 (stereo unspecified) | -8.02 | 13.9 | -5.61 | -6.83 | 2.36 | -1.07 | 1.2 | 3.25 | 3.12 | 15.2 | -36.4
7 | CS(=O)(=O)NCc1n[nH]c2c1CCN(C(=O)c1ccsc1)C2 | -4.91 | 0 | 2.22 | -3.92 | -3.48 | -59.7 | 10.9 | 5.55 | -2.08 | 0 | -5
8 | CS(=O)(=O)N1CCC2(CN(C(=O)c3cccnc3)C2)C1 | -2.76 | 5.48 | -1.91 | 3.06 | -2.18 | -2.79 | 14.3 | 23.4 | 4.17 | 6.17 | -1.65
9 | CC(C)c1nc(CCNC(=O)NCc2ccnc(N(C)C)c2)cs1 | -3.48 | 6.33 | 8.79 | 4.61 | -0.103 | 5.81 | 9.43 | 12.5 | 1.04 | 5.06 | -13
10 | COc1ccc2cc(C(=O)N3CCCCC3CC(N)=O)[nH]c2c1 (stereo unspecified) | -4.78 | 15.6 | 7.25 | 13.8 | -0.187 | -3.56 | 5.57 | -10.4 | 5.83 | 12.2 | -4.84
11 | Cn1ccnc1CN1CCCN(C(=O)c2ccc3c(c2)COC3)CC1 | -5.22 | 18.4 | 0.632 | -6.65 | -6.44 | 3.24 | 7.7 | -1.32 | 4.43 | 11.1 | -7.65
